This is a sample that favours compounds with a hit; in the whole collection about 8.7% have one here.
Vaccinia mCherry: inhibitors of vaccinia virus infection (mCherry reporter signal). Vaccinia virus mCherry reporter infection, fluorescence. AID 720579. 310,000 compounds, 0.63% hits. Potency, µM (titrated, usually from 36.5 µM), for inactives: at the top dose activity change, negative = inhibition, most hits filed as inhibitors; calls by dose curve; tested in A549 cells; further: nearly all actives have a fitted effect of over 35% in size
Pf growth 48h: P. falciparum growth inhibition at 48 hours (one generation). 310,000 compounds, 5.9% hits. Potency, µM (highest dose often 28.7 µM), for the others: top-dose activity change, negative = inhibition, hits mostly inhibitors. AID 504832. P. falciparum luciferase growth in erythrocytes, 48 h
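Luciferase-expressing P. falciparum in infected erythrocytes (2% hematocrit, 0.1% parasitemia final) in RPMI 1640/0.5% Albumax were exposed to compound for 48 hours at 37 C, 5% CO2; growth read as luminescence.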
Pf growth 96h: inhibits malaria parasite growth, 96 h. Potency, µM (doses to about 28.7 µM), for the others: at the top dose activity change, negative = inhibition, usual class: inhibitors. P. falciparum luciferase reporter growth, 96 h. AID 504834. 320,000 compounds, 6.9% hits
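Compounds incubated with erythrocytes infected by luciferase-expressing P. falciparum (2% hematocrit, 0.05% parasitemia final) for 96 hours, 37 C in 5% CO2. Growth inhibition scored as decreased luciferase luminescence.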
AMA1-RON2 inh: disrupts binding of P. falciparum AMA1 to RON2; AlphaScreen AMA1-biotinylated RON2 peptide binding; Potency, µM (top dose mostly 58.2 µM), for the others: top-dose activity change, negative = inhibition, hits mostly inhibitors; 360,000 compounds, 0.2% hits;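 further: 0% = vehicle wells and -100% = peptide control; nearly all actives have a fitted effect of over 45% in size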
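AMA1 (3D7) with his tag at 25 nM final met compounds first, then biotinylated RON2 peptide at 25 nM; detection used donor plus acceptor beads, 10 µg/mL apiece, read by AlphaScreen after 30 min at room temperature.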
Vaccinia Venus: inhibitors of vaccinia virus (Venus reporter). Potency, µM (doses to about 36.5 µM), for inactives: top-dose activity change, negative = inhibition, hits mostly inhibitors. 330,000 compounds, 0.46% hits. AID 720580. Vaccinia virus Venus reporter expression, fluorescence; calls by dose curve; tested in A549 cells; further: nearly all actives have a fitted effect of over 30% in size
Active calls of the source: *; i = inactive; ? = inconclusive; / = not tested or not shown; [ ] = dose if it differs, or a comment. Unless noted, the call rests on the fitted dose curve; in most records, active means well fitted curve in the direction sought with a large enough effect; inconclusive means small, poorly fitted or top-dose-only effect, or another doubt; inactive means no such curve, though single readings can be large; an effect the other way counts as inactive or inconclusive. Unless noted, on the % scale 0 is the no-effect control and ±100 the full control effect; potency means the concentration at half of the fitted maximal effect.

SMILES | Vaccinia mCherry | Pf growth 48h | Pf growth 96h | AMA1-RON2 inh | Vaccinia Venus
Cc1noc(-c2ccc(-c3noc(-c4cccc(F)c4)n3)cc2)n1 | i | / | / | / | -1%
CCOC(=O)c1c(NC(=O)Cc2ccccc2)sc2c1CCN(C)C2 | -11% | -21% | 0% | 0% | -11%
Cc1cccc(C(=O)Oc2ccccc2/C=N/NC(=O)c2ccc(NC(=O)C(C)(C)C)cc2)c1 | -28% | ? | ? | 4%[11.6 µM] | -21%
CN1CCNC(=O)C1CC(=O)NCCc1ccccc1F (stereo not drawn) | i | 43% | 13µM* | 10% | -6%
C[N+](C)(C)CC/C=C1/c2ccccc2CSc2ccccc21 | 3% | 9.3µM* | 4.1µM* | -2% | 1%
Cc1ccc(-c2cn3c4c(=O)n(C)c(=O)n(C)c4nc3n2-c2cccc(Cl)c2)cc1 | -3% | / | / | / | 1%
COc1ccc(Cl)cc1NC(=O)C(C)N(C)Cc1cccc(Cl)c1Cl (stereo not drawn) | -7% | 12µM* | 6.6µM* | 10% | -10%
CC(Oc1ccccc1Cl)C(=O)Nc1ccc(S(=O)(=O)N2CCCC2)cc1 (stereo not drawn) | i | 13µM* | 24% | -9% | -27%
CCOC(=O)c1c(C)nc2c(C#N)cnn2c1C | / | -2% | 12% | -4% | 17%
Cn1c(SCC(=O)N2CCN(c3ccccc3)CC2)nnc1-c1c[nH]c2ccccc12 | -24% | / | 7.4µM* | -11% | ?
O=C(CCCOc1ccccc1)Nc1ccc(Cl)c(S(=O)(=O)N2CCOCC2)c1 | -12% | / | / | 2% | -28%
Cc1ccc(Sc2c([N+](=O)[O-])c(=O)n(C)c3ccccc23)cc1 | / | ? | 188% | -5% | /
Cc1ccc(N2CC(C(=O)NCc3nnnn3-c3ccc(C)c(C)c3)CC2=O)cc1C (stereo not drawn) | -14% | / | / | / | -15%
Cc1nc(N)nc(N)c1/C=C/C(C)(C)c1ccc(Cl)cc1 | ? | -90% | -78% | -11% | 3.5µM*
CN1CCC(N(C)S(=O)(=O)c2ccc(NC(=O)COc3cccc(Cl)c3)cc2)CC1 | ? | 9.3µM* | 13µM* | -13% | ?
CN(C(=O)COc1coc(CN2CCN(c3ccccc3)CC2)cc1=O)c1ccccc1 | -10% | -13% | 13µM* | 9% | -15%
COC(=O)c1cccc(C23CC4(C2)[C@H](CN(CC2CCCCC2)[C@@H]4c2ccccc2)C3c2ccccc2)c1 (stereo partly drawn) | ? | 10µM* | 4.1µM* | -6% | 10%
COc1ccc2cc3cc(C(=O)N4CCCC(C)C4)oc3nc2c1 (stereo not drawn) | / | 18% | 12µM* | -11% | /
CCN(CC)CCOC(=O)c1ccc(NC(=O)C(C)NC(=O)C23CC4CC(CC(C4)C2)C3)cc1 (stereo not drawn) | -2% | -26% | 12µM* | -3% | -12%
Cc1ccc(Nc2ncc(C(=O)Nc3ccc(F)cc3F)c3ccccc23)cc1Cl | -21% | / | / | / | -14%
O=C(Nc1ccc(Cl)cc1)ON=C1CCCC1 | -12% | 12µM* | ? | -13% | -18%
O=[N+]([O-])c1ccc(C2CCCC/C2=N/OCc2ccc(F)cc2)c([N+](=O)[O-])c1 (stereo not drawn) | / | 12µM* | ? | ? | /
CCNc1nc(NCC)n2c(SCC(=O)Nc3ccc(F)cc3)nnc2n1 | -9% | 0% | ? | 11% | 4%
CCOC(=O)c1cccc(NC(=O)CSc2cc(=O)n(C)c3ccccc23)c1 | -4% | / | / | / | 6%
COc1ccc(Nc2cc(C)nc(N)n2)cc1 | -15% | ? | ? | 10% | -23%
SMILES | Vaccinia mCherry | Pf growth 48h | Pf growth 96h | AMA1-RON2 inh | Vaccinia Venus
O=C(NCc1ccc(F)cc1Cl)c1cc(=O)[nH]c2ccc(S(=O)(=O)N3CCCCC3)cc12 | -13% | / | / | / | -7%
O=S(=O)(c1ccc(Br)cc1)c1nc(-c2ccco2)oc1NCCCn1ccnc1 | i | 8.3µM* | ? | -19% | -9%
CNC(=O)[C@@H]1C[C@@H](NCc2cccc(Oc3ccccc3)c2)CN1C(C)C | -14% | / | / | / | -10%
O=c1c2cccnc2n(Cc2ccccc2F)c(=O)n1Cc1ccc(F)cc1 | -21% | / | / | / | -7%
CCC(C)Sc1cc(C(F)(F)F)c(C(=O)Nc2ccc(Cl)cc2)cn1 (stereo not drawn) | -10% | ? | ? | 5% | ?
C/C(=N\Nc1ccc(S(=O)(=O)Nc2ccc(Cl)cc2)cc1[N+](=O)[O-])c1ccc(N2CCOCC2)cc1 | i | ? | 4.1µM* | -27% | -20%
O=C(NCc1ccccc1)C(=O)NCC1OCCN1S(=O)(=O)c1ccc([N+](=O)[O-])cc1 (stereo not drawn) | 10µM* | -10% | -8% | -6% | ?
Cc1cc(Cl)ccc1OC(C)C(=O)Nc1cccc(S(=O)(=O)N2CCOCC2)c1 (stereo not drawn) | -14% | / | / | 2% | -25%
CC1CCCC(NC(=O)COC(=O)c2cc(S(=O)(=O)N3CCCCC3)ccc2N2CCOCC2)C1C (stereo not drawn) | / | / | 5.2µM* | 5% | /
Cc1cc(C)c2c(N)c3ccccc3nc2n1 | / | 15µM* | 106% | 15% | /
Cc1ccc(Cn2nnc3c(=O)[nH]c(C4CCN(S(=O)(=O)c5ccc(S(=O)(=O)NC6CC6)cc5)CC4)nc32)cc1 | -19% | ? | 1.5µM* | -4% | -7%
Cc1cc2c(cc1C)N[C@]1(C[C@H]3CCC(=O)N4CC[C@@H](C1)[C@@H]34)C(=Nc1ccccc1C)N2 | -15% | / | / | / | 1%
Cc1ccc(NC(=O)Cn2c(=O)ccc3cc(S(=O)(=O)N4CCC(C)CC4)ccc32)c(C)c1 | -10% | / | / | / | -11%
COc1ccc(CCNC(=O)c2ccc(Cl)cc2Cl)cc1 | -21% | 5% | / | 23% | -15%
COc1ccc(CNC(=O)c2sc3nc4n(c(=O)c3c2C)CCCC4)cc1 | -11% | / | / | / | -4%
CCN(C(=O)Cc1c(C(=O)O)c(C)cn1C)c1cccc(Cl)c1 | -14% | / | / | / | -11%
O=C(C1CCN(S(=O)(=O)c2ccccc2)CC1)N1CCc2ccccc21 | -2% | 25% | ? | 15% | 0%
O=C(C[N+]1(CC#Cc2ccccc2)CCCCC1)c1ccc(Cl)cc1 | 10µM* | ? | -22% | 13% | ?
N#Cc1ccc(C23CC4(C2)[C@H](CN(Cc2ccc(C(F)(F)F)cc2)[C@@H]4c2ccccc2)C3c2ccc(Cl)nc2)cc1 (stereo partly drawn) | / | 12µM* | 13µM* | / | /
CCOC(=O)c1c(NC(=O)CCS(=O)(=O)c2ccccc2)sc2c1CC(C)(C)NC2(C)C | -13% | -20% | ? | 1% | -11%
CCCC1NC(=S)N(C2CCCCC2)C1=O (stereo not drawn) | -19% | 0% | 2.9µM* | -3% | -14%
COC(=O)c1c(NC(NC(C)=O)C(Cl)(Cl)Cl)sc2c1CCCC2 (stereo not drawn) | -4% | ? | 10µM* | -9% | -28%
Cn1c(N2CCOCC2)c(/C=N/O)c2ccccc21 | -11% | 6% | 0% | -8% | -1%
